{
  "source": "PubChem BioAssay (NCATS)",
  "note": "Results filed as inconclusive are left out. Activity calls are given as the source filed them. Calls follow the shape of the dose curve; as a rule, active = well fitted cell-killing curve with a large enough effect; inconclusive = small, poorly fitted or top-dose-only effect; inactive = flat fitted curve, though single readings scatter. % is scaled to controls: 0 for no effect and ±100 for the full control effect.",
  "data": [
    {"experiment": "Cell Viability - H-4-II-E (AID 543); also: nearly all actives have a fitted effect of over 35% in size", "conditions": "H-4-II-E rat hepatoma viability; series mostly up to 92.2 µM; activity change, negative = cytotoxic: at the top concentration", "excerpt": "NIH Chemical Genomics Center [NCGC]\nNIH Molecular Libraries Screening Centers Network [MLSCN]\nNational Institutes of Environmental Health Sciences [NIEHS]\nNational Toxicology Program [NTP]\nWe have developed a 1536-well cell-based assay for quantitative high throughput screening (qHTS) against a number of cell lines to determine in vitro cytotoxicity of small molecules. This particular assay uses the H-4-II-E cell line which is derived from rat hepatoma.\nNCGC Assay Protocol Summary:\nThe CellTiter-Glo luminescent cell viability assay (Promega) is a homogeneous method to measure the number of viable cells in culture. The end point readout of this assay is based on quantitation of intracellular ATP, an indicator of metabolic activity, using the luciferase reaction. Luciferase catalyzes the oxidation of beetle Luciferin to oxyluciferin and light in the presence of ATP. The luminescent signal is proportional to amount of ATP present.\nUsing the CellTiter-Glo luminescent cell viability assay, the amount of cellular ATP was measured in the H-4-II-E cell line with complete culture medium following compound treatment for 40 hours. The assay was performed in opaque white Kalypsys 1536-well plates. In the screen, tamoxifen and doxorubicin were used as positive controls. Library compounds were measured for their ability to cause acute toxicity in the cell line, as reflected by a decrease in intracellular ATP levels, in a concentration-dependent manner. […] AC50 values were determined from concentration-response data modeled with the standard Hill equation.\nqHTS protocol fo CellTiter Glo H-4-II-E cellular assay\n[Step] [Parameter] [Value] [Description]\n1. Reagent; 5 uL; 1500 H-4-II-E cells/well\n2. Time; 5 hr; 37 °C incubation\n4. Controls; 23 nL; Tamoxifen 0.34 uM to 100 uM & Doxorubicin 0.02 nM to 100 uM\n5. Time; 40 hr; 37 °C incubation\n6. Reagent; 5 uL; CellTiter Glo reagent\n7. Time; 20 min; Room Temperature\n8. Detection; Luminescence; Viewlux plate reader\nKeywords: cell viability, cytotoxicity, H-4-II-E cell line, luminescence, NTPHTS, NTPHTS_NCGC, NIEHS, EPA, DSSTox, MLSMR, MLSCN, NIH Roadmap, qHTS, NCGC", "values": [
      {"smiles": "Cc1cc(C)cc(N)c1", "activity change, negative = cytotoxic": "-2.02% (inactive)"},
      {"smiles": "COC(=O)CC#N", "activity change, negative = cytotoxic": "-9.99% (inactive)"},
      {"smiles": "S=C([S-])NCCNC(=S)[S-].[Zn+2]", "activity change, negative = cytotoxic": "-1.63% (inactive)"},
      {"smiles": "CCCCC(CC)C(=O)O", "note": "(stereo not given)", "activity change, negative = cytotoxic": "-2.7% (inactive)"},
      {"smiles": "CSc1ccc(C=O)cc1", "activity change, negative = cytotoxic": "-6.59% (inactive)"},
      {"smiles": "Nc1nc(-c2ccccc2)cs1", "activity change, negative = cytotoxic": "-16.7% (inactive)"},
      {"smiles": "COc1ccc(OC)cc1", "activity change, negative = cytotoxic": "1.67% (inactive)"},
      {"smiles": "Fc1ccccc1", "activity change, negative = cytotoxic": "3.59% (inactive)"},
      {"smiles": "CC(C)(O)CCC(C)(C)O", "activity change, negative = cytotoxic": "-0.315% (inactive)"},
      {"smiles": "c1ccc2c(c1)Oc1ccccc1S2", "activity change, negative = cytotoxic": "-2.66% (inactive)"},
      {"smiles": "Cc1cc(C)cc(O)c1", "activity change, negative = cytotoxic": "1.74% (inactive)"},
      {"smiles": "CCCCC/C=C/C=C/C=O", "activity change, negative = cytotoxic": "-17% (inactive)"},
      {"smiles": "CC(C)=C1CCC(C)CC1=O", "note": "(stereo not given)", "activity change, negative = cytotoxic": "-4.29% (inactive)"},
      {"smiles": "O=C(O)CNC(=O)c1ccc(CO)o1", "activity change, negative = cytotoxic": "2.13% (inactive)"},
      {"smiles": "Nc1ccccc1S(=O)(=O)O", "activity change, negative = cytotoxic": "-4.18% (inactive)"},
      {"smiles": "CCCCCCCCC/C=C/CC1CC(=O)OC1=O", "note": "(stereo not given)", "activity change, negative = cytotoxic": "7.69% (inactive)"},
      {"smiles": "CCNS(=O)(=O)c1ccc(C)cc1", "activity change, negative = cytotoxic": "-11.2% (inactive)"},
      {"smiles": "Clc1ccccn1", "activity change, negative = cytotoxic": "-2.89% (inactive)"},
      {"smiles": "Cc1ccc(C)c(N)c1", "activity change, negative = cytotoxic": "0.383% (inactive)"},
      {"smiles": "CCCCCCC(=O)O", "activity change, negative = cytotoxic": "-10.6% (inactive)"},
      {"smiles": "Clc1cc(Cl)cc(Cl)c1", "activity change, negative = cytotoxic": "-7.96% (inactive)"},
      {"smiles": "CC(O)CC(C)O", "note": "(stereo not given)", "activity change, negative = cytotoxic": "-5.21% (inactive)"},
      {"smiles": "Cc1ccccc1Br", "activity change, negative = cytotoxic": "4.68% (inactive)"},
      {"smiles": "CC(C)=CCC/C(C)=C/C=O", "activity change, negative = cytotoxic": "-3.24% (inactive)"},
      {"smiles": "CCCCC(CC)COCC1CO1", "note": "(stereo not given)", "activity change, negative = cytotoxic": "-2.72% (inactive)"},
      {"smiles": "CCCCC(C=O)CC", "note": "(stereo not given)", "activity change, negative = cytotoxic": "0.128% (inactive)"},
      {"smiles": "O=C1OC(=O)c2cc([N+](=O)[O-])ccc21", "activity change, negative = cytotoxic": "4.68% (inactive)"},
      {"smiles": "O=C(O)c1ccc(Cl)cc1Cl", "activity change, negative = cytotoxic": "-10.7% (inactive)"},
      {"smiles": "C=CC(=O)OCCCC", "activity change, negative = cytotoxic": "-0.734% (inactive)"},
      {"smiles": "CCN(CC)c1cccc(O)c1", "activity change, negative = cytotoxic": "-11.3% (inactive)"},
      {"smiles": "O=C(O)c1cc(Cl)cc(Cl)c1", "activity change, negative = cytotoxic": "-9.07% (inactive)"},
      {"smiles": "C/C=C1\\CC2C=CC1C2", "note": "(stereo not given)", "activity change, negative = cytotoxic": "1.58% (inactive)"},
      {"smiles": "Cc1cccc(Br)c1", "activity change, negative = cytotoxic": "-9.89% (inactive)"},
      {"smiles": "NC(=O)c1ccccc1[N+](=O)[O-]", "activity change, negative = cytotoxic": "0.439% (inactive)"},
      {"smiles": "CC(=O)c1nccs1", "activity change, negative = cytotoxic": "-0.876% (inactive)"},
      {"smiles": "CC(=O)Nc1ccc(C)cc1", "activity change, negative = cytotoxic": "-8.41% (inactive)"},
      {"smiles": "FC(F)(F)c1cccc(Cl)c1", "activity change, negative = cytotoxic": "-1.77% (inactive)"},
      {"smiles": "CN(C)c1cccc(O)c1", "activity change, negative = cytotoxic": "-1.83% (inactive)"},
      {"smiles": "O=P(O)(OCc1ccccc1)OCc1ccccc1", "activity change, negative = cytotoxic": "-1.46% (inactive)"},
      {"smiles": "O=C1OC(=O)c2c(Cl)c(Cl)c(Cl)c(Cl)c21", "activity change, negative = cytotoxic": "-1.81% (inactive)"}
    ]}
  ]
}
